Test in all cases: DAPPL (digital affinity profiling via proximity ligation, sequencing); 10 mM Tris-HCl pH 7.5, 50 mM NaCl, 1 mM DTT, 4% glycerol, room temperature, 30 min; GST-TFs on glutathione beads, 16-mer random dsDNA library, 0.1% formaldehyde crosslink after washing; high values mean tight binding
Details in all cases: protein: recombinant; tags: N-terminal GST; dsDNA, one strand shown

The target in experiment [1] is T1, FLI1 (Homo sapiens, UniProt Q01543 1-452).
T1 sequence: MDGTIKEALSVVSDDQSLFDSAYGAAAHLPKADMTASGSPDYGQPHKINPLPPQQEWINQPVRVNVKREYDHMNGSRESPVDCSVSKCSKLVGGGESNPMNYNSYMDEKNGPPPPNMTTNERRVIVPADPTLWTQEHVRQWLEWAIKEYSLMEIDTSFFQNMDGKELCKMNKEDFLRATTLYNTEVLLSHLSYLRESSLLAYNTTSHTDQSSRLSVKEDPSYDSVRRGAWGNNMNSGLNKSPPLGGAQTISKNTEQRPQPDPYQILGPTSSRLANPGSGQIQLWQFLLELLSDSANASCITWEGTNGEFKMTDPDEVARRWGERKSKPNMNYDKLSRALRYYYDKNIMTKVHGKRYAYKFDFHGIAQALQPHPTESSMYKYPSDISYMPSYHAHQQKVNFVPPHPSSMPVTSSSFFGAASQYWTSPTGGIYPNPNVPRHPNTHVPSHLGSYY
In a few lines: (§1)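 A tag-only sample was pooled with DNA-barcoded human transcription factors that had been expressed in yeast as GST fusions and captured on glutathione beads. The pools were incubated for 30 min at room temperature with 200 nmole of a random double-stranded 16-mer DNA library in Tris/NaCl/DTT/glycerol buffer, then washed, crosslinked with 0.1% formaldehyde, proximity-ligated (BsaI/T4 ligase, 1 h, 37 °C), PCR-amplified and sequenced on an Illumina NextSeq500. Binding signal is each hexamer's read frequency for a factor divided by its frequency for the tag-only sample.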

Experiment [2] deals with T2, ELK1 (Homo sapiens, UniProt P19419 1-428).
T2 sequence: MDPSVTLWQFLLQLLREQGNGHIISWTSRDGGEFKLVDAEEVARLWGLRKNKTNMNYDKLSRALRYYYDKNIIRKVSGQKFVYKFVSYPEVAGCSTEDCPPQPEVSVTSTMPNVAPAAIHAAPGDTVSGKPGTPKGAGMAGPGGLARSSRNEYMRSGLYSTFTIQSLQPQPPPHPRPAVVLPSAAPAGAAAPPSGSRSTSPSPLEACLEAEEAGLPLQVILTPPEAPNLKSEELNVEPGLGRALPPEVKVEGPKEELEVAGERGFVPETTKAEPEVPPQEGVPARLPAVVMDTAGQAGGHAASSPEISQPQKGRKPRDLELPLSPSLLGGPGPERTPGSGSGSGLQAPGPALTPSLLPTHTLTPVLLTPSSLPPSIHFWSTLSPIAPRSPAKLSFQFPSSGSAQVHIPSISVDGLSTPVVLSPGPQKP
In a few lines: as §1

The target in experiment [3] is T3, ERG (Homo sapiens, UniProt P11308 1-479).
T3 sequence: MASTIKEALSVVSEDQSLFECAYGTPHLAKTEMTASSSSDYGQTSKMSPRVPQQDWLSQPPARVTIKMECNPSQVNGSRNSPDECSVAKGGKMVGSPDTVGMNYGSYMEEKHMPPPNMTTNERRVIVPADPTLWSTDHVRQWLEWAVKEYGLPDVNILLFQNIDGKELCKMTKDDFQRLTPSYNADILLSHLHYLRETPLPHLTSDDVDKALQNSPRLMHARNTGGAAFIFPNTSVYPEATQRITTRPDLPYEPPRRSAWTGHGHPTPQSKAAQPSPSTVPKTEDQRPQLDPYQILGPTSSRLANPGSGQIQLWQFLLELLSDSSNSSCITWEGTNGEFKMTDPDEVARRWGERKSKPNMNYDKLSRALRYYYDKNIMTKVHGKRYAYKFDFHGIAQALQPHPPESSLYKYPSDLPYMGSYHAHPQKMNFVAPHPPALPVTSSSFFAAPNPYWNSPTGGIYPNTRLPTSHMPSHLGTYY
In short, it runs like this: as §1

Experiment [4] concerns the target ELF1 (Homo sapiens, UniProt P32519 1-619). In short, it runs like this: as §1
Experiment [5] has as its target T4, EHF (Homo sapiens, UniProt Q9NZC4 1-300).
T4 sequence: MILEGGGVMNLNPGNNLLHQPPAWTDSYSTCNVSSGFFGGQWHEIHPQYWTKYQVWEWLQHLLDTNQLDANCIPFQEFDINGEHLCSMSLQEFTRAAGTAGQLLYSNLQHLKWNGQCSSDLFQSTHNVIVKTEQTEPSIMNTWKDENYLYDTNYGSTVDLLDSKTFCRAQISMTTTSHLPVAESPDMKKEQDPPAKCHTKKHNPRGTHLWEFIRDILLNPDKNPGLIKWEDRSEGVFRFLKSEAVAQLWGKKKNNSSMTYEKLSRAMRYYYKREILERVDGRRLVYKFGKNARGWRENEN
In short, it runs like this: as §1

In experiment [6] the target is SPIB (Homo sapiens, UniProt Q01892 1-262). In a few lines: as §1
The target of experiment [7] is T5, FEV (Homo sapiens, UniProt Q99581 1-238).
T5 sequence: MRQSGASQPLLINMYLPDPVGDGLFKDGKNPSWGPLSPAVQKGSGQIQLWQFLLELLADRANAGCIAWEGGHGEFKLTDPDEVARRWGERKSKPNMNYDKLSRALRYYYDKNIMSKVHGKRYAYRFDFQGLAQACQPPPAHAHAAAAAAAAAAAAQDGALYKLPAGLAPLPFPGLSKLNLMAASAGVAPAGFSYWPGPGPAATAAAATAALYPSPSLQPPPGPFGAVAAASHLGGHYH
In short, it runs like this: as §1

The target of experiment [8] is ETV5 (Homo sapiens, UniProt P41161 1-510). In a few lines:
as §1

Experiment [9] concerns the target ELF4 (Homo sapiens, UniProt Q99607 1-663). In a few lines: as §1
Experiment [10] has as its target ETV1 (Homo sapiens, UniProt P50549 1-477). In short, it runs like this:
as §1

For experiment [11], the target named is T6, ERF (Homo sapiens, UniProt P50548 1-548).
T6 sequence: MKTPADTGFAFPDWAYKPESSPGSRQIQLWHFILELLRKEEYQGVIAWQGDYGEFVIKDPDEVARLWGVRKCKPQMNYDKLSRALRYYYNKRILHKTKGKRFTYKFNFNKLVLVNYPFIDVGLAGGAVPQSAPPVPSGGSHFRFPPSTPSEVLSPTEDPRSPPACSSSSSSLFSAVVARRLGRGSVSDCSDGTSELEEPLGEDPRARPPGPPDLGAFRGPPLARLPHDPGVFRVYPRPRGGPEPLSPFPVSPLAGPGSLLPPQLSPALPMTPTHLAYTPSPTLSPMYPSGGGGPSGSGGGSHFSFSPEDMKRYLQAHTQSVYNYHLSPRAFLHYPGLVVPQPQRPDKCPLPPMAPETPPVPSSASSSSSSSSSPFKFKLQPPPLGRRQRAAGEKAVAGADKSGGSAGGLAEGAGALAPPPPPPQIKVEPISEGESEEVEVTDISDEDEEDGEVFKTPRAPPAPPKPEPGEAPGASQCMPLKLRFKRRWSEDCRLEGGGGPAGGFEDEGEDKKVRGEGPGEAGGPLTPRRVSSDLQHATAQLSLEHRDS
In short, it runs like this:
as §1

In experiment [12] the target is T7, ETV3L (Homo sapiens, UniProt Q6ZN32 1-361).
T7 sequence: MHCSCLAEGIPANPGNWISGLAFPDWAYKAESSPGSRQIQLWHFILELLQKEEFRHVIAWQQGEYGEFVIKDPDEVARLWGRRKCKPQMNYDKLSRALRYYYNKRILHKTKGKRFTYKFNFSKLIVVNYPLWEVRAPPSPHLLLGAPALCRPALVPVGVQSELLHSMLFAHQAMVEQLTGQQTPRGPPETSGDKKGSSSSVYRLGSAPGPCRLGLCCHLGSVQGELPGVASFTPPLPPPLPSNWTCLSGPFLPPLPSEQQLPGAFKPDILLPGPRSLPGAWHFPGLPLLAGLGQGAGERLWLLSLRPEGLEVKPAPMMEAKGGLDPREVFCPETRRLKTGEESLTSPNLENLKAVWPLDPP
In a few lines: as §1

The target in experiment [13] is T8, ETS2 (Homo sapiens, UniProt P15036 1-469).
T8 sequence: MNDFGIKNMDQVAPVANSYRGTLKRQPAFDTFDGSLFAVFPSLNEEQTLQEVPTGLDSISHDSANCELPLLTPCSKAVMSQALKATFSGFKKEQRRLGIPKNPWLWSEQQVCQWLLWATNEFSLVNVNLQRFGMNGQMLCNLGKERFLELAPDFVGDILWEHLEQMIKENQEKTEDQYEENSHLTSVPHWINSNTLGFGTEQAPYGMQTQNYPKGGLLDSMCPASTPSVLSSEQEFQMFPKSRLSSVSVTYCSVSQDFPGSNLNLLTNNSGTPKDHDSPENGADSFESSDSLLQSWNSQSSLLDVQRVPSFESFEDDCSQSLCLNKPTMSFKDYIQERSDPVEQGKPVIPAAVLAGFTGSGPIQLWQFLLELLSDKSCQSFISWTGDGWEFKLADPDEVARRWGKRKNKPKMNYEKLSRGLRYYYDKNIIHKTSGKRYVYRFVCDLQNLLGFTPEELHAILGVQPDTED
In short, it runs like this:
as §1

Experiment [14] concerns the target T9, SPDEF (Homo sapiens, UniProt O95238 1-335).
T9 sequence: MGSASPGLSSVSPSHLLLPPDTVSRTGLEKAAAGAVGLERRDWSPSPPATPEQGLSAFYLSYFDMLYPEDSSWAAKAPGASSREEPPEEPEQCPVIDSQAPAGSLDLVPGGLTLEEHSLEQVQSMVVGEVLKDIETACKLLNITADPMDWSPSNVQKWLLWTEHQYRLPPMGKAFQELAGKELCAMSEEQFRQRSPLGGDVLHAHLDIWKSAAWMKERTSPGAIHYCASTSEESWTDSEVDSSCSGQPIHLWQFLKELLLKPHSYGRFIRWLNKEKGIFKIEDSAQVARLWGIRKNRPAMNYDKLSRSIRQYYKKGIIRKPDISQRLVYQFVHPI
In a few lines:
as §1

For experiment [15], the target named is T10, ELF5 (Homo sapiens, UniProt Q9UKW6-2 1-255).
T10 sequence: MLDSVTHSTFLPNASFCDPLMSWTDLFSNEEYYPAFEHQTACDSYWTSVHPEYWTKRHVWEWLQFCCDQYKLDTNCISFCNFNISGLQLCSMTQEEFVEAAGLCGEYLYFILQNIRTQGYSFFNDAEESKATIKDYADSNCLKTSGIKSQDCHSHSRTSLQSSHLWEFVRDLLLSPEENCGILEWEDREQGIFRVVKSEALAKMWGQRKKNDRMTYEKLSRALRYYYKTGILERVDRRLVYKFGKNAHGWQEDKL
In a few lines:
as §1

In experiment [16] the target is T11, ETV3 (Homo sapiens, UniProt P41162-2 1-143).
T11 sequence: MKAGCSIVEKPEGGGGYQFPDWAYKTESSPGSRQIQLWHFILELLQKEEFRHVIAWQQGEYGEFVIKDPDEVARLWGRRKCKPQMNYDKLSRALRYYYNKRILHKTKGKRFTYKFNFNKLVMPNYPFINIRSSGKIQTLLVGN
In a few lines: as §1

Experiment [17] addresses ETV6 (Homo sapiens, UniProt P41212 1-452). In a few lines: as §1

SPIB, sequence (Q01892 whole entry): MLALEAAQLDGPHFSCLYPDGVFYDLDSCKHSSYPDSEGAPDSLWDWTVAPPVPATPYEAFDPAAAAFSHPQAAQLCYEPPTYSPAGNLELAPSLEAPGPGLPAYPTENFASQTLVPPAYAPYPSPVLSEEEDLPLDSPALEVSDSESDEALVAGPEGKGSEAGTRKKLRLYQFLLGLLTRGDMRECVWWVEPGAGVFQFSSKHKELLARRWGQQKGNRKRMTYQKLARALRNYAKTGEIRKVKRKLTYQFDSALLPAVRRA
ETV6, sequence (P41212 whole entry): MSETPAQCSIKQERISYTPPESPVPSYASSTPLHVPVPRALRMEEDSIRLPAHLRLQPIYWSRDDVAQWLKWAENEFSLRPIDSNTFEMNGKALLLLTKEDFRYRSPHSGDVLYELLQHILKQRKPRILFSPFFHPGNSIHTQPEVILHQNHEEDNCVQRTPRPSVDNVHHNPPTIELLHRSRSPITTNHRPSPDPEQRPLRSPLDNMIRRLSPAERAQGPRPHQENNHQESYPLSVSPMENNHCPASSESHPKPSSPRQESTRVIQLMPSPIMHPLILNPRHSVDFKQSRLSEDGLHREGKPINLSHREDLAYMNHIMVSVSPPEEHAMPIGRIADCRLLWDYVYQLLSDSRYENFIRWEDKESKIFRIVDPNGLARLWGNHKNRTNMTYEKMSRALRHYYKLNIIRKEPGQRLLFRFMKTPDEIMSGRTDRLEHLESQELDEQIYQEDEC
ETV1, sequence (P50549 whole entry): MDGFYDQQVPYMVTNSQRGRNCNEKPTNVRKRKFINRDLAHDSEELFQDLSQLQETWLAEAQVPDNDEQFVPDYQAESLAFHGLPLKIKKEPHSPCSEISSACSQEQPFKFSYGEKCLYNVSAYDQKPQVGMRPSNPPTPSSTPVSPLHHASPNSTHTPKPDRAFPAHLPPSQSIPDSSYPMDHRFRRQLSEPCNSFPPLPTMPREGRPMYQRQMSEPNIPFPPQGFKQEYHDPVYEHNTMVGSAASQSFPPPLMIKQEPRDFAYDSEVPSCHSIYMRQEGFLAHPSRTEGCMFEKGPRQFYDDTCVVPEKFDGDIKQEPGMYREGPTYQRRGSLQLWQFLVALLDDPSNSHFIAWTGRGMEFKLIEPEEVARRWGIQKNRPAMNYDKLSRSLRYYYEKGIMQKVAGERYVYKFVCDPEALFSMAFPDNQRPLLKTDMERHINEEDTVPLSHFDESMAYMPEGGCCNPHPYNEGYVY
ETV5, sequence (P41161 whole entry): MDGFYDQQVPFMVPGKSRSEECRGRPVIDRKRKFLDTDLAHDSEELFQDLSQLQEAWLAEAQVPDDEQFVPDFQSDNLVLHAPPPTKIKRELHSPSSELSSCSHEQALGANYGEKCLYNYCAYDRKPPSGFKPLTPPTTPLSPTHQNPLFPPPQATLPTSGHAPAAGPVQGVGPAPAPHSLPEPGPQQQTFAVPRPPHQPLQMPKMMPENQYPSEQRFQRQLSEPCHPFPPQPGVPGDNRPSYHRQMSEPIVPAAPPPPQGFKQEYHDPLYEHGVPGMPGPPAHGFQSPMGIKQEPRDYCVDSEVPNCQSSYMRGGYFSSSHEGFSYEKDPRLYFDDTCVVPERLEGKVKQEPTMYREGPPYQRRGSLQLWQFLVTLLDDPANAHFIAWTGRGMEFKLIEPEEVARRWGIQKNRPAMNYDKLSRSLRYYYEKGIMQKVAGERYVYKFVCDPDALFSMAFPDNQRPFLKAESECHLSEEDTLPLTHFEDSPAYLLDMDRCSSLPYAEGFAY
ELF4, sequence (Q99607 whole entry): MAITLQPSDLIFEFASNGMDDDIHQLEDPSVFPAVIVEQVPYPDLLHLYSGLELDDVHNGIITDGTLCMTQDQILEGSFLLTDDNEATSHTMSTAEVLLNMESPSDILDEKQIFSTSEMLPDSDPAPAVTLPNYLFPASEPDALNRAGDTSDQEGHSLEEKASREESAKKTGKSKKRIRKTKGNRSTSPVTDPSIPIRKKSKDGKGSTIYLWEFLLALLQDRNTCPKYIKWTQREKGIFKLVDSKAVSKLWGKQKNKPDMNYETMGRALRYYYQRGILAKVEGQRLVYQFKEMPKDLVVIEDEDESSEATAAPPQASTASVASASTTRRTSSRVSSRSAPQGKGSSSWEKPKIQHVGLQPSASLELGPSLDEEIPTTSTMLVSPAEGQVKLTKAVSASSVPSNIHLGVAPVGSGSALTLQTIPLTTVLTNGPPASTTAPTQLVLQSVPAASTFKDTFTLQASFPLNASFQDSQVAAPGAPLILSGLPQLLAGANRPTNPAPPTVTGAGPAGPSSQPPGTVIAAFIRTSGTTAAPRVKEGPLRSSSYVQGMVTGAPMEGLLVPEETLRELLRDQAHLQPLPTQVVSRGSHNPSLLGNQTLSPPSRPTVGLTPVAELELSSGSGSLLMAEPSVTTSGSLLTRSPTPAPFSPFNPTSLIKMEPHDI
ELF1, sequence (P32519 whole entry): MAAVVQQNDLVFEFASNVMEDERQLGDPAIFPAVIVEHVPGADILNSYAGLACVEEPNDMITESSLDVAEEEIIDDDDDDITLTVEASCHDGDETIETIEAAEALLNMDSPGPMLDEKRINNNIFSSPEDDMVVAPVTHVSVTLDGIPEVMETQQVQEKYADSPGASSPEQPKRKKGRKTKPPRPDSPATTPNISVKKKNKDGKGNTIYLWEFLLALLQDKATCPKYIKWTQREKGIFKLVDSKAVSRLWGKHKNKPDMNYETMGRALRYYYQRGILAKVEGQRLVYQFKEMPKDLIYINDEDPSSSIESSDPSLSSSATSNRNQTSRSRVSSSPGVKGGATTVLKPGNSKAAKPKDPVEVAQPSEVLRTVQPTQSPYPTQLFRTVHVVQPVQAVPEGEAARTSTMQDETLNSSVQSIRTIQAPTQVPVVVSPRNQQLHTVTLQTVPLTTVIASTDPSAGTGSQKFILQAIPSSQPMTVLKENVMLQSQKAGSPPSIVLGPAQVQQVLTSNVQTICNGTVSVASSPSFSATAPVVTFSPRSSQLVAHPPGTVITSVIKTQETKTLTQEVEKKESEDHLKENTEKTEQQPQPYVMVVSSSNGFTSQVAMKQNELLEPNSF

As for CAAGTT, the binding signal in experiment [1] was 1.11 fold enrichment (6-mer frequency, TF over GST control); in [2] it was 1.06 fold enrichment (6-mer frequency, TF over GST control); in [3], 1.08 fold enrichment (6-mer frequency, TF over GST control); in [4] it was 1.06 fold enrichment (6-mer frequency, TF over GST control); in experiment [5], 1.02 fold enrichment (6-mer frequency, TF over GST control); in [6], 1.1 fold enrichment (6-mer frequency, TF over GST control). In addition, the binding signal was 1.02 fold enrichment (6-mer frequency, TF over GST control) in experiment [7]; 1.08 fold enrichment (6-mer frequency, TF over GST control) in experiment [8]; 1.09 fold enrichment (6-mer frequency, TF over GST control) in experiment [9]; 1.05 fold enrichment (6-mer frequency, TF over GST control) in experiment [10]; 1.2 fold enrichment (6-mer frequency, TF over GST control) in [11]; 1.1 fold enrichment (6-mer frequency, TF over GST control) in experiment [12]. Besides, the binding signal in experiment [13] is 1.13 fold enrichment (6-mer frequency, TF over GST control); in experiment [14], 1.02 fold enrichment (6-mer frequency, TF over GST control); in experiment [15] it was 1.03 fold enrichment (6-mer frequency, TF over GST control); in experiment [16] it was 1.16 fold enrichment (6-mer frequency, TF over GST control); in experiment [17], 1.09 fold enrichment (6-mer frequency, TF over GST control).

The values above are taken from PMC7862700, “An all-to-all approach to the identification of sequence-specific readers for epigenetic DNA modifications on cytosine”.
